Sa RN4220 lethal = S. aureus RN4220 growth inhibition; OD600, 16 h; inhibition, % (concentration not given with the values); 330,000 compounds, 0.33% hits; in the data active means inhibition above about 85%
MazEF act = activators of E. coli MazEF toxin-antitoxin RNase. 350,000 compounds, 0.32% hits. FAM/BHQ RNA-DNA oligo cleavage fluorescence, 5 h. AID 504720. activation, % at 20 µM. P0AE70; in the data active means activation above about 50%
Target sequence (P0AE70 whole entry, looked up): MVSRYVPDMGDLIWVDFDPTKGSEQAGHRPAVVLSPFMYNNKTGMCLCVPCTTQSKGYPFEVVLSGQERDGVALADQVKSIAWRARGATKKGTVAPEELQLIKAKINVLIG
Mtb betalactam = beta-lactam sensitization of Mtb H37Rv; inhibition, % at 25 µM; AID 434955; M. tuberculosis H37Rv growth with meropenem, percent inhibition; 330,000 compounds, 0.27% hits; call rule not given here;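 further: growth measured after seven days incubation then overnight dye step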
CCHF vOTU inh-1 = blocks the CCHF virus ovarian tumor domain protease | 370,000 compounds, 0.55% hits | inhibition, % at 11.5 µM | CCHFV vOTU protease, Pep-AMC fluorescence
SARS 3CLpro inh = SARS-CoV 3CLpro protease inhibition; 290,000 compounds, 0.14% hits; inhibition, % at 6 µM; P0C6X7; AID 1706; recombinant SARS-CoV 3CLpro, quenched FRET peptide cleavage; in the data active means inhibition above about 12%
ugtP null kill = kills S. aureus RN4220 lacking UgtP; growth inhibition, % (no concentration beside the values); 330,000 compounds, 0.54% hits; S. aureus RN4220 ugtP deletion, OD600 growth, 16 h; AID 1259309; in the data active means growth inhibition above about 68%
CCHF vOTU inh-2 = confirmation of CCHF virus vOTU protease inhibitors; shares compounds with CCHF vOTU inh-1; Recombinant CCHFV vOTU, Pep-AMC fluorescence; inhibition, % at 11.5 µM; 1,900 compounds, 17% hits; AID 686976
A number is an active result; - = inactive; ? = inconclusive; . = not tested or not shown. Rows were chosen to be rich in hits. Some 1.3% of all compounds tested hit in one or more screens of this group. Unless noted, no stated cut-off is given here; in the data, active means inhibition above about 30%; inactive means the rest.

SMILES	Sa RN4220 lethal	MazEF act	Mtb betalactam	CCHF vOTU inh-1	SARS 3CLpro inh	ugtP null kill	CCHF vOTU inh-2
Cc1ccc(N=Cc2cc3c(cc2[N+](=O)[O-])OCO3)cc1[N+](=O)[O-]	-	-	-	-	.	-	.
O=C1CC(N2CCN(C/C=C/c3ccccc3)CC2)C(=O)N1CCc1ccccc1 (configuration not stated)	-	-	-	-	-	-	.
COc1ccc(NC(=O)N(C)CC2Oc3c(NS(=O)(=O)c4cccs4)cccc3C(=O)N(C(C)CO)CC2C)cc1 (configuration not stated)	-	.	.	.	.	-	.
CC(C)C(=O)N1CCN(c2ccc(NC(=O)c3ccc([N+](=O)[O-])o3)cc2Cl)CC1	-	-	.	-	-	-	.
CCCCNC(=O)c1nc(C2CCN(S(=O)(=O)c3csc(C(=O)O)c3)CC2)oc1-c1ccccc1	.	.	.	30	.	.	-
CCOC(=O)c1c(C)[nH]c(C(=O)CN(C)CC(=O)Nc2ccccc2C(F)(F)F)c1C	-	-	-	31	.	-	-
CCC(C)C1NC(=O)c2cc([N+](=O)[O-])cc(I)c2SCC(C(N)=O)NC(=O)C(CCCCN)NC1=O (configuration not stated)	-	.	.	.	.	-	.
O=c1c2c(-c3cccs3)csc2ncn1N=Cc1ccc(OC(F)F)cc1	-	.	.	.	.	-	.
Cc1cccc2c1[nH]c1nc(N/N=C\c3ccco3)nnc12	.	.	?	37	-	.	-
O=C(NCC1CCCO1)c1nn2c(C(F)(F)F)cc(-c3ccco3)nc2c1Cl (configuration not stated)	-	-	-	-	-	-	.
C#CCOCCOCCOCCNc1nc(N2CCN(C(=O)C(CCCCN)n3cc(C(N)CC(N)=O)nn3)CC2)nc(N2CCN(C(=O)C(CC(N)=O)n3cc(C(N)C(C)CC)nn3)CC2)n1 (configuration not stated)	-	.	.	.	.	-	.
Cc1c(C(=O)N/N=C/c2ccc(-c3ccccc3[N+](=O)[O-])o2)sc(N)c1C#N	.	-	-	42	-	.	-
CC(=Cc1ccccc1)CC1=C(C)C2(CC2)[C@@]2(C)OC(=O)OC2C1=CCO (some centres not stated)	-	.	.	.	.	-	.
CSC1=N/C(=C\c2ccc(C)o2)C(=O)S1	-	-	-	30	-	-	-
CCOC(=O)c1csc(-n2nc(C)cc2C(F)(F)F)n1	-	-	-	31	-	-	-
C=CCC(CC(=O)NC(CO)Cc1ccccc1)C(=O)NCCOC(=O)C(CC=C)CC(=O)OC(C)(C)C (configuration not stated)	-	.	.	.	.	-	.
Cc1ccc(SCC(=O)OCC(=O)NC2CCCCCCC2)cc1	-	-	-	30	.	-	-
O=C1C(=Cc2cn(-c3ccccc3)nc2-c2ccc(OCc3ccccc3)cc2)SC(=S)N1CCS(=O)(=O)O	.	.	.	30	.	.	-
O=C1c2ccccc2C(=O)N1OCc1cccc(Cl)c1	-	-	-	-	-	-	.
CCCCC1C2=C(CC(C)(C)CC2=O)OC2=C1C(=O)CC(C)(C)C2	-	-	-	30	-	-	-
CCCCC(CC)C(=O)Oc1ccc(O)c(C(C)(C)C)c1 (configuration not stated)	.	-	-	31	-	.	-
COCc1cc(C)n(CC(=O)NN=Cc2ccc(-c3ccc(Cl)c(C(=O)O)c3)o2)c(=O)c1C#N	-	.	.	.	.	-	.
O=C(NCCNC(=O)c1ccccn1)c1ccc(Cl)cc1	-	-	-	-	-	-	.
Nc1ccc2c(c1)C(=O)C(=O)c1ccccc1-2	98	-	-	101	-	98	97
Cc1cc(=O)[nH]c(NN=Cc2cc(C)n(-c3ccccc3)c2C)n1	-	.	.	.	.	-	.
SMILES	Sa RN4220 lethal	MazEF act	Mtb betalactam	CCHF vOTU inh-1	SARS 3CLpro inh	ugtP null kill	CCHF vOTU inh-2
Cc1cc(C)cc(C(=O)C=C2NC(=O)CS2)c1	-	.	.	.	.	-	.
COc1ccc(/C=C2\C(=O)NC(=O)c3ccccc32)cc1OC	.	-	.	108	.	.	103
Cc1c(Cc2ccccc2)sc(N=Cc2c(O)ccc3ccccc23)c1C(N)=O	-	.	.	.	.	-	.
O=c1cc(C(F)(F)F)nc(SCc2cccc3ccccc23)[nH]1	-	-	?	31	-	-	-
S=C(Nc1ccc2nc(-c3ccccn3)c(-c3ccccn3)nc2c1)N1CCOCC1	-	-	-	36	-	-	-
COc1ccccc1Nc1cc2cc(Br)ccc2c(=O)[nH]1	-	-	-	109	.	-	93
COc1cc(C(=O)NN=Cc2ccc(OC(=O)N3CCOCC3)cc2)cc(OC)c1OC	-	.	.	.	.	-	.
CCN1C(=O)[C@@H]2[C@H](C1=O)[C@@H]1C(=O)Nc3ccccc3C(=O)N1[C@@H]2c1ccc(OC)cc1	.	-	-	34	.	.	-
FC(F)(F)c1ccc(CNCCc2ccc3c(c2)OCO3)cc1	-	-	-	30	-	-	-
CC(=O)CC1c2ccccc2S(=O)(=O)N1C1CCCC1 (configuration not stated)	-	.	.	.	.	-	.
CC(C)(C)c1ccc(C=NOCC(=O)NCc2ccc(F)cc2)cc1	-	.	.	.	.	-	.
COc1cccc(S(=O)(=O)Nc2ccc3c(c2)OCCO3)c1	-	-	-	-	-	-	.
O=C(NN=Cc1cccc(C(F)(F)F)c1)c1cc2c(s1)-c1ccccc1CC2	-	.	.	.	.	-	.
COc1cc(-c2coc3c(C(=O)NCc4cccc(Cl)c4)cccc23)ccc1O	.	.	.	-	.	.	.
CC(C)c1ccc(N2C(=O)CC(Sc3ncn[nH]3)C2=O)cc1 (configuration not stated)	-	-	-	-	-	-	.
COc1ccc(N)c2c1OCCC2=O	-	-	-	57	-	-	-
COc1ccc(C(=O)N(Cc2ccco2)Cc2cccs2)c(O)c1	-	-	-	34	-	-	-
O=S(=O)(Nc1ccc(O)c2ccccc12)c1cccs1	-	-	-	108	-	-	-
O=c1[nH]c(Nc2ccccc2)cc2cc(Br)ccc12	-	-	-	101	.	-	98
O=C(O)c1ccc(NC2=C(N3CCOCC3)C(=O)c3ccccc3C2=O)cc1	-	-	-	57	-	-	-
O=C(N/N=C\c1c[nH]c2ccccc12)c1ccc(O)cc1	.	-	-	32	-	.	-
Nc1ccc2nn(-c3ccccc3)nc2c1	-	-	.	-	-	-	.
O=c1cc(-c2ccc(Cl)cc2)oc(=O)[nH]1	-	-	-	-	-	-	.
CCOC(=O)N1CCN(C2=C(NS(=O)(=O)c3ccc(C)cc3)C(=O)c3ccccc3C2=O)CC1	-	-	-	82	-	-	81
Nn1cnnc1N/N=C/c1ccc(Cl)cc1Cl	.	-	-	102	-	.	-
CCOC(=O)c1c(N=CC2C(=O)NC(=O)NC2=O)sc2c1CCC2	-	.	.	.	.	-	.
CSc1ccc(/C=C(/NC(=O)c2ccco2)C(=O)N2CCOCC2)cc1	-	-	-	30	-	-	-
Nc1c(C(=O)NCCCc2ccccc2)c2nc3ccccc3nc2n1Cc1cccs1	-	-	-	109	-	-	-
CCOC(=O)/C(=C/C=C1\Sc2cc(OCC)c(OCC)cc2N1CC)C(C)=O	.	-	-	-	-	.	.
CCOC(=O)c1c(S(=O)(=O)NCC(=O)NCc2ccc(C)cc2)c(C)n(C)c1C	-	-	-	42	-	-	-

High-throughput results deposited in PubChem by several laboratories.
